{
  "source": "PubChem BioAssay AID2284065",
  "about": "(EPA ToxCast)",
  "note": "Activity calls are given as the source filed them. How the source made its calls: active means hit-call score of the fitted dose curve at least 0.9, where 1 is the maximum; inactive means score below 0.9.",
  "data": [
    {"biological_target": "CYP2C8, CYP2C8 (gene 1558) (UniProt P10632)", "sequence (P10632 whole entry, looked up)": "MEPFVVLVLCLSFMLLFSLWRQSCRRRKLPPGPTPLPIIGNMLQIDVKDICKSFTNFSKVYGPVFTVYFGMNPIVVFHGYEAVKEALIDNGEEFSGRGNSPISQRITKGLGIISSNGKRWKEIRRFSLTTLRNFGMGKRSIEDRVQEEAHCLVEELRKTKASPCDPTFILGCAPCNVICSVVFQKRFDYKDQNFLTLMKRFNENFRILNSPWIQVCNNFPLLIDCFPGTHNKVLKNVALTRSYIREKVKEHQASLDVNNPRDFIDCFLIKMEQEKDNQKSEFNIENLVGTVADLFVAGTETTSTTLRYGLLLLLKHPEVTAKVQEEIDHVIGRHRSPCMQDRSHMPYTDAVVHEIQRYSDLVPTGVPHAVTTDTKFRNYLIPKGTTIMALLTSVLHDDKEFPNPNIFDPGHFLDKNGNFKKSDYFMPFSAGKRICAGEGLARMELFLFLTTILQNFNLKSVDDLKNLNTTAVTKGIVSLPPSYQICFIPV", "assay": "ERF_FR_ADME_hCYP2C8: Eurofins (ERF) CYP450-related Enzyme Activity (ADME) Assay for CYP2C8", "method": "ERF_FR_ADME_hCYP2C8 is a biochemical, single-readout assay that uses extracted gene-proteins in a cell-free assay. Measurements were taken 0.16 hour after chemical dosing in a 96-well plate. See CYP2C8 inhibition (HLM, amodiaquine substrate).ERF_FR_ADME_hCYP2C8 is an assay component calculated from the ERF_FR_ADME_hCYP2C8 assay. It is designed to measure enzyme activity using a type of enzyme reporter as detected by peak area response of desethylamodiaquine with HPLC-MS/MS technology.Data from the assay component ERF_FR_ADME_hCYP2C8 was analyzed at the assay endpoint, ERF_FR_ADME_hCYP2C8, in the positive analysis fitting direction relative to acetonitrile as the negative control and baseline of activity. Using a type of enzyme reporter, loss-of-signal activity can be used to understand changes in enzymatic activity as they relate to gene CYP2C8. To generalize the intended target to other relatable targets, this assay endpoint is annotated to the cyp intended target family, where the subfamily is […].\nAssay cells are incubated for 10 minutes at 37C with 10 uM amodiaquine.", "values": [
      {"smiles": "CCCCC[C@H](O)CC(=O)CCc1ccc(O)c(OC)c1", "AC50": "2.27 µM (active)"},
      {"smiles": "COc1cc(CCC(=O)CC(=O)CCc2ccc(O)c(OC)c2)ccc1O", "AC50": "1.83 µM (active)"}
    ]}
  ]
}
